Experimental findings from ChEMBL document CHEMBL1157539, “Thousands of chemical starting points for antimalarial lead identification” (Nature, 2010) are described below.

The subject of this assay is Plasmodium falciparum. Kind of assay: GSK_TCMDC: Inhibition of Plasmodium falciparum 3D7 in whole red blood cells, using parasite LDH activity as an index of growth. Test compounds present at 2uM. The assay is classed as functional.
Consider `Br.Oc1ccc(CNCCCCCCNCCc2ccc(Cl)cc2)cc1O`, for which the Inhibition – broadly, the drop in the measured response relative to a control, in per cent – is given as 94%.
The figure for `CCOC(=O)c1nc(-c2ccccc2)[nH]c1-n1nc(C)cc1C` is 92%.
In the case of `O=C(NCCc1ccccc1)N(Cc1cccc(-c2ccc(CNCc3ccc4c(c3)OCO4)cc2)c1)C1CCN(Cc2ccccc2)CC1.O=C(O)C(F)(F)F` it was 94%; in that of `COc1cc(C)c(NC(=O)c2cccc3c(=O)c(C)c(-c4ccccc4)oc23)cc1OC`, 86%; in that of `CCOC(=O)CN1Cc2cc(NCc3ccc4ccc5nc(C)[nH]c(=O)c5c4c3)ccc2C1=O`, 84%.
In the case of `Cc1noc(-c2cccs2)c1C(=O)NC(C)c1cccc2ccccc12` (stereo not given) it was 97%; in that of `O=C(NCc1ccccc1)Nc1cccc(-c2cccc(-c3nc4cc(C(F)(F)F)ccc4[nH]3)c2)c1`, 95%; in that of `O=c1c2ccccc2[nH]c2nc3ccccc3c(Nc3ccccc3)c12`, 98%.
As to `Oc1c(C(Nc2ccccn2)c2ccco2)cc(Cl)c2cccnc12` (stereo not given), the Inhibition worked out at 87%.
The figure for `C#CCN(Cc1ccc2[nH]c(N)nc(=O)c2c1)c1ccc(C(=O)N[C@@H](CCC(=O)O)C(=O)O)cc1` is 95%; for `CCS[C@@H]1O[C@H](COC(=O)c2ccccc2)[C@H](OC(=O)c2ccccc2)[C@H](OC(=O)c2ccccc2)[C@H]1OC(=O)c1ccccc1` it is 98%.
Consider `CCCCCCN1CCC(NCc2cccc(C#N)c2)CC1.O=C(O)C(F)(F)F`, for which the Inhibition stood at 97%.
Regarding `CCNc1cc(C)nc(Nc2ccc(C)cc2)n1`, the Inhibition came to 100%.
The figure for `CC(C)(C)OC(=O)C1CCCN(Cc2ccc(-c3cccc(-c4nc5ccccc5[nH]4)c3)cc2)C1.O=C(O)C(F)(F)F` (stereo not given) is 93%.
The figure for `CCOc1ccccc1CON1C(N)=NC(N)=NC1(C)C` is 90%; for `CN(C)CCOc1ccc(-n2c(-c3nonc3N)nc3cncc(-c4ccc(F)cc4)c32)cc1` it is 97%; for `N#Cc1ccc(C(=O)NC2CCN(CCCCCNC(=O)/C=C/c3ccc(Cl)c(Cl)c3)CC2)cc1` it is 98%.
In the case of `Cc1cnccc1/C=C/c1cccc(OCCN2CCc3ccc(S(C)(=O)=O)cc3CC2)c1` it was 93%.
For the compound `COc1cccc(-c2cc(C(=O)NC3CCC(N4CCC(c5ccccc5C)CC4)CC3)[nH]n2)c1` (stereo not given), the Inhibition is listed as 99%.
As to `COc1ccc(NC(=O)/C=C/c2ccccc2Cl)cc1OCCN1CCC(NCc2cccnc2)CC1`, the Inhibition was 100%.
`COc1ccc2[nH]c(C)cc(=NN=Cc3ccccc3)c2c1` returned an Inhibition of 80%.
In the case of `CCCCN(CCCC)/C(=N/C(=N)Nc1ccc(Cl)cc1)NCCCCCCN/C(=N\C(=N)Nc1ccc(Cl)cc1)N(CCCC)CCCC` it was 81%; in that of `N#Cc1ccc(N(CCOc2ccc(Cl)c(F)c2)Cc2ccccc2C(F)(F)F)cc1C(F)(F)F`, 100%; in that of `CC(CN(C)C)C(=O)Nc1ccc(-c2ccc(-c3nc4ccccc4[nH]3)s2)cc1` (stereo not given), 100%.
The figure for `Cc1nn(-c2cccc(Cl)c2)c2c1C(C(=O)c1ccc3c(c1)OCO3)CC(=O)N2` (stereo not given) is 98%; for `O=C(Cn1c(CCc2cccc(F)c2F)nc(=O)c2ccccc21)N(Cc1ccc(-c2ccc(C(F)(F)F)cc2)cc1)C1CCN(C2CCSCC2)CC1.O=C(O)C(O)C(O)C(=O)O` it is 99%; for `COc1cc(Nc2nccc(N3CCC(NC(=O)Nc4cccc(C(C)=O)c4)C3)n2)cc(OC)c1OC` (stereo not given) it is 91%.
`CC(C)(CN)c1cc(-c2ccc(Cl)c(O)c2)c(-c2ccncc2)o1.Cl` returned an Inhibition of 92%.
The figure for `O=C(O)C(F)(F)F.O=[N+]([O-])c1cccc(CNC2CCN(Cc3ccc(C(F)(F)F)cc3)CC2)c1` is 99%.
Compound `Cl.Oc1cccc(Nc2ccnc3cc(-c4ccccn4)ccc23)c1` came in with an Inhibition of 96%.
As for `Nc1ncnc2cc(-c3cccc(NC(=O)Nc4ccccc4)c3)sc12`, the Inhibition worked out at 94%.
In the case of `CN(c1ccc(NC(=O)Nc2cc(C(C)(C)C)on2)cc1)c1ccnc(NCCOC(=O)Nc2cc(C(C)(C)C)on2)n1.O=C(O)C(F)(F)F` it was 100%; in that of `COc1cc2nc(NCCc3ccccc3)nc(NCCc3ccccc3)c2cc1OC`, 100%; in that of `COc1ccc(CNCc2ccc(-c3ccc(-c4nc5ccccc5[nH]4)cc3)cc2)cc1.O=C(O)C(F)(F)F`, 100%.
In the case of `CN1CCCC1CCNC(=O)[C@H](CC1CCCCC1)NC(=O)c1ccc(O)c(-c2ccc(Cl)c(Cl)c2)c1` (stereo not given in full) it was 98%; in that of `CCN1CCCC(CNC(=O)/C(=C/C=C/c2cc3cc(Cl)c(Cl)cc3[nH]2)OC)C1` (stereo not given), 93%; in that of `O=C1SC(S)=NC1=CNCCCCCCO`, 91%.
In the case of `COc1ccc(N2CCN(CCCCNC(=O)c3ccc(NC(=O)c4cccc(Cl)c4)cc3)CC2)c(OC)c1` it was 100%; in that of `O=C(O)C(F)(F)F.O=S(=O)(NC1CCN(c2ccnc3cc(Cl)ccc23)C1)c1ccc(C(F)(F)F)cc1` (stereo not given), 100%.
In turn, `O=C(NCC1CCC(C(=O)NCc2cccc3ccccc23)CC1)c1ccc(O)c(-c2ccc(Cl)c(Cl)c2)c1` (stereo not given) had an Inhibition of 100%.
